Screening data from PubChem.
HCV inh: inhibitors of hepatitis C virus infection; Potency, µM (series often up to 41.8 µM), for the others: top-dose activity change, negative = inhibition, actives largely listed as inhibitors; actives 3.4% (n = 340,000); Huh7.5.1 HCVcc-Cre infection, luciferase reporter, 44 h; AID 651820; further: potency means the concentration at half of the fitted maximal effect
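Cells seeded at 1,000/well and cultured 4 h, then compounds added followed by HCVcc-Cre virus (~0.5 moi). After 44 h further culture, luciferase substrate was added, plates held 15 min at room temperature, and luminescence read for 15 sec.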
HCMV antiviral: inhibitors of human cytomegalovirus | HFF cells, HCMV-luciferase reporter, 72 h; stronger effect = lower value | activity change, negative = inhibition, % at 57.5 µM | actives 4.5% (n = 410,000); in the data active means activity change below about -60%; inconclusive means no clear call, values can overlap the other calls; inactive means above about -39%
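Inhibition of viral replication was scored as loss of reporter luminescence in HFFs infected with HCMV-luciferase (MOI 1 PFU/cell) for 72 h; compounds tested at 2 doses, normalized to buffer and Salinomycin controls.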
VACV Venus inh: inhibitors of vaccinia virus (Venus reporter) | actives 0.46% (n = 330,000) | Vaccinia virus Venus reporter expression, fluorescence | Potency, µM (highest dose often 36.5 µM), for the others: at the highest dose activity change, negative = inhibition, most hits filed as inhibitors; calls by dose curve; tested in A549 cells; further: potency means the concentration at half of the fitted maximal effect; nearly all actives have a fitted effect of over 30% in size
Vaccinia mCherry: inhibitors of vaccinia virus infection (mCherry reporter signal); actives 0.63% (n = 310,000); Vaccinia virus mCherry reporter infection, fluorescence; AID 720579; Potency, µM (doses to about 36.5 µM), inactives show top-dose activity change, negative = inhibition, hits mostly inhibitors; calls by dose curve; tested in A549 cells; further: potency means the concentration at half of the fitted maximal effect; nearly all actives have a fitted effect of over 35% in size
Giardia FBPA inh: inhibitors of Giardia lamblia fructose-1,6-bisphosphate aldolase; AID 2451; Potency, µM (doses to about 59.6 µM), without a hit: top-dose activity, negative = inhibition, usual class: inhibitors; actives 0.71% (n = 290,000); purified Giardia FBPA; A8B2U2; further: potency means the concentration at half of the fitted maximal effect; nearly all actives have a fitted effect of over 55% in size
Target sequence (A8B2U2 whole entry, looked up): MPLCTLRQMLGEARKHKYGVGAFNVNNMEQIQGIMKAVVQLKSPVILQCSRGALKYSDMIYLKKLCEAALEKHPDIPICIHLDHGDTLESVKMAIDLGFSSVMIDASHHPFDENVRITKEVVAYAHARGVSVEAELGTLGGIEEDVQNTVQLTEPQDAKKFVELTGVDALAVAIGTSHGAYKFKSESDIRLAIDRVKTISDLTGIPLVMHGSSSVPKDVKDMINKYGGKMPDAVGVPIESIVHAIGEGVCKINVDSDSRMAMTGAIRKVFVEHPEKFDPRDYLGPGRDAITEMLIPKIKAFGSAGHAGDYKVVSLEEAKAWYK
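40 nM FBPA preincubated 10 min at RT with compound (up to 57.5 uM final), then substrate plus GAPDH/TPI/NAD/arsenate coupling and diaphorase/resazurin added. Fluorescence read after 20 min at RT, 525/598 nm.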
FMDV antiviral: foot and mouth disease virus antiviral activity; FMDV antiviral cell-based qHTS; Potency, µM (series often up to 57.9 µM), without a hit: at the highest dose activity change, negative = inhibition, hits mostly inhibitors; actives 1.2% (n = 410,000); calls by dose curve; tested in HEK293T cells; further: read-out not given here; potency means the concentration at half of the fitted maximal effect; nearly all actives have a fitted effect of over 45% in size
Active calls of the source: *; [ ] = another dose, or the depositor's remark. Sampled rows, rich in hits. Any-hit rate of the full collection: about 7.5%. Unless noted, the call rests on the fitted dose curve; in most records, active means well fitted curve in the direction sought with a large enough effect; inconclusive means small, poorly fitted or top-dose-only effect, or another doubt; inactive means no such curve, though single readings can be large; an effect the other way counts as inactive or inconclusive. On the % scale 0 is the no-effect control and ±100 the full control effect.

`O=C(NCCN1CCN(c2ccccc2)CC1)c1cccn2c(=O)c3ccccc3nc12` gave HCV inh inconclusive, HCMV antiviral -34, VACV Venus inh 2%, Vaccinia mCherry -2%, Giardia FBPA inh 0% and FMDV antiviral inconclusive.
`O=C(c1ccc(CSc2ccc(Cl)cc2)cc1)N1CCOCC1` gave HCV inh inconclusive, HCMV antiviral -30, Giardia FBPA inh 1% and FMDV antiviral 1%.
For COc1ccc(C2=NCCn3nc4cc([N+](=O)[O-])ccc4c32)cc1 the results were HCV inh inconclusive, HCMV antiviral -26, VACV Venus inh 6%, Vaccinia mCherry 0% and FMDV antiviral 9%.
`CCOC(=O)C1(CC2CC2)CCN(Cc2cn[nH]c2-c2ccccc2)CC1` gave HCV inh 2%, HCMV antiviral -28, Giardia FBPA inh 7% and FMDV antiviral -21%.
CC(=O)Oc1ccc(C(=O)O)cc1OC(C)=O was read as HCV inh 8%, HCMV antiviral 23, VACV Venus inh -13%, Vaccinia mCherry inactive, Giardia FBPA inh 7% and FMDV antiviral -29%.
For CC(C)(C)CC(C)(C)NC(=O)C(=O)c1cccnc1 the results were HCMV antiviral 12.
`COc1ccc(-n2ncc3c(N4CCN(c5cccc(C)c5)C(C)C4)ncnc32)cc1` (stereo not drawn) gave HCMV antiviral -66*, VACV Venus inh inconclusive, Vaccinia mCherry inconclusive and FMDV antiviral 20µM*.
`Cc1[nH]c2ccc(C(=O)NCCCN(C)C3CCCCC3)cc2c1C` gave HCV inh -13%, HCMV antiviral -62*, VACV Venus inh -17%, Vaccinia mCherry -13%, Giardia FBPA inh 7% and FMDV antiviral -6%.
For C=C[C@@H]1c2cc(C)ccc2N(S(=O)(=O)c2ccc(C)cc2)[C@H](c2ccc(OC(C)=O)cc2)C1(C#N)C#N the results were HCV inh 8.9µM*, HCMV antiviral -97*, VACV Venus inh inconclusive, Vaccinia mCherry inconclusive and FMDV antiviral 0%.
For CCOC(=O)Nc1ccc2c(c1)C(=NO)c1ccccc1-2 the results were HCV inh inconclusive, HCMV antiviral 8, VACV Venus inh inconclusive, Vaccinia mCherry -26% and FMDV antiviral 16%.
Screening Cc1cc(C)cc(-n2ncc3c2CCCC3NC(=O)CN2CCCC2=O)c1 (stereo not drawn) returned HCV inh 3%, HCMV antiviral -23 and FMDV antiviral -16%.
Screening CN(C(=O)c1ccc(NC(=O)Cc2ccc(NC(=O)C3CCCN(C(=O)CCc4ccccc4)C3)cc2)cc1)C1CCCC1 (stereo not drawn) returned HCV inh inconclusive, HCMV antiviral inconclusive, VACV Venus inh inconclusive, Vaccinia mCherry 10µM* and FMDV antiviral inconclusive.
`COC(=O)c1c(C)[nH]c(O)c1C=Nc1ccc(C#N)cc1` gave HCV inh -12%, HCMV antiviral -8, Giardia FBPA inh 16µM* and FMDV antiviral 13%.
`O=C(CCS(=O)(=O)c1cc2c(cc1Cl)NC(=O)CO2)NCc1ccccc1` gave HCV inh 17%, HCMV antiviral -20, VACV Venus inh -4%, Vaccinia mCherry -13%, Giardia FBPA inh 20% and FMDV antiviral 8%.
`COc1ccc(CNc2ccncc2)c(OC)c1OC` gave HCV inh 4%, HCMV antiviral -9, VACV Venus inh -15%, Vaccinia mCherry inactive and FMDV antiviral inconclusive.
Screening COCCN1CCC(CNCc2cn(-c3cc(C)ccc3C)nc2-c2ccccc2)C1 (stereo not drawn) returned HCV inh 7.9µM*, HCMV antiviral -60*, Giardia FBPA inh 2% and FMDV antiviral -6%.
For O=C1C=CC(=O)c2c(O)c(CO)c(CO)c(O)c21 the results were HCV inh 14%, HCMV antiviral -22, VACV Venus inh -21%, Vaccinia mCherry inconclusive and FMDV antiviral 35µM*.
For CC(/C=N/NC(=O)c1cc(-c2ccccc2)nc2ccccc12)=C\c1ccco1 the results were HCV inh -24%, HCMV antiviral -24, VACV Venus inh -21%, Vaccinia mCherry inconclusive, Giardia FBPA inh inconclusive and FMDV antiviral 0%.
Screening O=C(Nc1nnc(CSCc2ccc(Cl)cc2)s1)c1cccc([N+](=O)[O-])c1 returned HCV inh 21%, HCMV antiviral -34, VACV Venus inh -6%, Vaccinia mCherry -8%, Giardia FBPA inh -27% and FMDV antiviral 0%.
Screening CCOC(=O)c1cc(-c2cccs2)nc2c1c(C)nn2-c1ccccn1 returned HCV inh 10µM*, HCMV antiviral -86*, VACV Venus inh inconclusive, Vaccinia mCherry -25%, Giardia FBPA inh 8% and FMDV antiviral -14%.
For CCOC(=O)c1cnc(-n2nc(C)cc2C)nc1NC(C)c1ccccc1 (stereo not drawn) the results were HCV inh inconclusive, HCMV antiviral -97*, VACV Venus inh -12%, Vaccinia mCherry -2%, Giardia FBPA inh 26% and FMDV antiviral 0%.
CS(=O)(=O)Nc1ccc(C2=NN(S(=O)(=O)c3ccccc3)C(c3cccs3)C2)cc1 (stereo not drawn) was read as HCV inh -6%, HCMV antiviral 33, Giardia FBPA inh -1% and FMDV antiviral 4%.
`CCOc1cc(/C=N/NC(=O)c2ccc(CN3CCOCC3)cc2)ccc1OC` gave HCV inh inconclusive, HCMV antiviral -26, VACV Venus inh -15%, Vaccinia mCherry inactive, Giardia FBPA inh 0% and FMDV antiviral inconclusive.
O=C(/C(=C\c1ccccc1)c1nc2ccccc2[nH]1)c1ccc(Cl)cc1 was read as HCV inh inconclusive, HCMV antiviral -87*, VACV Venus inh -29%, Vaccinia mCherry -13%, Giardia FBPA inh 12% and FMDV antiviral inconclusive.
Screening CCn1c2c(c(=O)n3ncc(C(=O)N4CCN(c5ccc(C(C)=O)cc5)CC4)c13)CN(Cc1ccc(OC)cc1)CC2 returned HCMV antiviral -36, VACV Venus inh -17%, Vaccinia mCherry -24% and FMDV antiviral 20µM*.
Screening CCn1c(C(=O)NCc2ccc(F)cc2)cc2oc3ccccc3c21 returned HCMV antiviral -69*, VACV Venus inh 10%, Vaccinia mCherry -16% and FMDV antiviral 0%.
For CO[C@H]1CN(C)C(=O)c2cc(NC(=O)c3cc(C)on3)ccc2OC[C@@H](C)N(C(=O)C2CC2)C[C@H]1C the results were HCMV antiviral -7, VACV Venus inh -19%, Vaccinia mCherry 0% and FMDV antiviral -17%.
For CC1(C(=O)NCc2ccco2)Cc2c(-c3ccccc3)ccnc2O1 (stereo not drawn) the results were HCMV antiviral -35, VACV Venus inh -24%, Vaccinia mCherry -1% and FMDV antiviral 0%.
COc1ccc(-c2[nH]ncc2-c2ccc3c(c2)OCCO3)c(O)c1 was read as HCV inh inconclusive, HCMV antiviral -82*, VACV Venus inh -25%, Giardia FBPA inh 21% and FMDV antiviral inconclusive.
CCOC(=O)c1cc(-c2ccccc2)n(-c2cccc(C(=O)Nc3cccc(F)c3)c2)c1C was read as HCMV antiviral active, VACV Venus inh -6%, Vaccinia mCherry -13% and FMDV antiviral -14%.
